Source: PubChem BioAssay
Cycloheximide cs – counter-screen hit for Shiga toxin inhibitors, cycloheximide. cell reporter, cycloheximide protein synthesis inhibition counterscreen. max response, %. actives 12% (n = 300,000). AID 2314; in the data active = max response mostly above about 13%, no sharp cut-off; inactive = mostly below about 14%; note: read at 38.3 µM for the half of the compounds with a filed dose; 0% is about no effect
RE007 growth inh – less growth of the S. pombe RE007 Vpr strain | AID 651644 | S. pombe RE007 Vpr strain, BacTiter-Glo ATP luminescence, 24 h | actives 0.21% (n = 360,000) | Potency, µM (highest dose often 92.2 µM), without a hit: at the highest dose activity change, negative = less growth, actives largely listed as inhibitors; active = well fitted falling curve with a large enough effect; inconclusive = small, poorly fitted or top-dose-only effect; inactive = no such curve, though single readings can be large or run the other way; note: potency is the fitted concentration of half-maximal effect; % is set by controls: 0 for no effect and ±100 for the full control effect; nearly all actives have a fitted effect of over 50% in size
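Fission yeast RE007 carrying one integrated HIV-1 vpr copy, seeded at OD 0.01 in PMG+AL medium with 23 nL pinned compound. Grown 24 h at 30 degrees; viability read by BacTiter-Glo luminescence after 5 min.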
Tb PYK inh – blocks Trypanosoma brucei pyruvate kinase | TbPYK enzyme, Kinase-Glo Plus ATP luminescence, 45 min | Potency, µM (titrated, usually from 76.8 µM), for the others: top-dose activity, negative = inhibition, most hits filed as inhibitors | Q57TT1 | actives 0.12% (n = 410,000); note: potency is the fitted concentration of half-maximal effect; % is set by controls: 0 for no effect and ±100 for the full control effect; nearly all actives have a fitted effect of over 50% in size
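Screened from lowest to highest concentration, compounds were pinned into TbPYK/substrate mixtures, and ADP (130 uM final) was added. Plates sat at room temperature for 45 min prior to Kinase-Glo Plus detection by luminescence.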
Shiga toxin inh – blocks Shiga toxin action in Vero cells; actives 9.2% (n = 290,000); AID 2315; Vero cells, Shiga toxin protein synthesis inhibition reporter; inhibition, % at 38.7 µM; in the data active = inhibition mostly above about 28%, no sharp cut-off; inactive = mostly below about 43%; note: 0% is about no effect
FBPA Giardia inh – blocks Giardia fructose-bisphosphate aldolase activity | actives 0.71% (n = 290,000) | purified Giardia FBPA | Potency, µM (highest dose often 59.6 µM), without a hit: top-dose activity, negative = inhibition, actives largely listed as inhibitors | AID 2451; note: potency is the fitted concentration of half-maximal effect; % is set by controls: 0 for no effect and ±100 for the full control effect; nearly all actives have a fitted effect of over 55% in size
Target sequence (A8B2U2 whole entry, looked up): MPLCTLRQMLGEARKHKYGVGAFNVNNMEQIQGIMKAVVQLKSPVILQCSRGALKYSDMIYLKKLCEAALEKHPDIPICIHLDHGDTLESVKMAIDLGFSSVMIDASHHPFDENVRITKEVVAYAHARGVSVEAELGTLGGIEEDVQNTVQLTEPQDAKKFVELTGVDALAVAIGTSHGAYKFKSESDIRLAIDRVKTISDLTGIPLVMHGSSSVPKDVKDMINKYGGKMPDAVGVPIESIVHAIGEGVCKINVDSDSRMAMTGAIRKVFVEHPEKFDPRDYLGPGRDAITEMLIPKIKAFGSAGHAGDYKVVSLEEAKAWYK
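Giardia FBPA (40 nM reagent) was preincubated 10 min at RT with compound (up to 57.5 uM final), then substrate plus GAPDH/TPI/NAD/arsenate coupling system with diaphorase/resazurin was added; resorufin fluorescence (525/598 nm) was read after 20 min.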
LmPK inh – LmPK (Leishmania mexicana) enzyme inhibition; purified LmPK, Kinase-Glo ATP luminescence, 1 h; actives 0.37% (n = 290,000); Potency, µM (highest dose often 57.5 µM), for inactives: top-dose activity change, negative = inhibition, hits mostly inhibitors; Q27686; note: potency is the fitted concentration of half-maximal effect; % is set by controls: 0 for no effect and ±100 for the full control effect
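Pyruvate kinase activity monitored as ATP production (luciferase luminescence). Conditions: 0.1 nM enzyme, 0.5 mM PEP, 0.1 mM ADP, 1 h, RT; normalized against uninhibited and no-enzyme wells.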
Numbers without * were called inactive; ? = inconclusive; / = no result shown; + = active, no number; ! = not confirmed by another sample; [ ] = dose if it differs, or a comment. The full list was thinned out, with hits kept by preference. Unless noted, calls come from the whole dose curve; as a rule, active = well fitted curve in the direction sought with a large enough effect; inconclusive = small, poorly fitted or top-dose-only effect, or another doubt; inactive = no such curve, though single readings can be large; an effect the other way counts as inactive or inconclusive.

SMILES	Cycloheximide cs	RE007 growth inh	Tb PYK inh	Shiga toxin inh	FBPA Giardia inh	LmPK inh
CC1CCCCN1C(=O)CSc1n[nH]c(-c2ccccc2)n1 (configuration not stated)	/	/	0.4%	/	/	/
C=CCNCCCCOc1ccccc1-c1ccccc1	-1.5	-6.1%	7.1%	-3.8	1.5%	1.3%
COc1ccc2c(O)c(-c3c(C)cc(C)cc3C)c(=O)[nH]c2c1	/	10.3%	-10.4%	/	/	/
Oc1ccc(N=Nc2n[nH]c(-c3ccc(Cl)cc3)n2)cc1	22.6*	12.9%	-0.7%	81.6*	3.7%	3.4%
O=C(CSc1nc2ccccc2s1)N/N=C/c1ccccc1C(=O)O	52.0*	-1.5%	3.5%	90.6*	8.7%	4.9%
O=C(Nc1nccs1)c1cc2c(s1)CCCCC2	3.9	31.6µM*	-22.0%	15.2	-11.8%	14.1µM*
CN1C(=O)/C(=C/c2ccccc2Cl)Sc2ccc(C(=O)N3CCCC3)cc21	22.4*	2.7%	0.8%	3.3	-0.4%	5.1%
Cc1ccc(/C=C(\CCC(=O)O)c2nc3ccccc3s2)cc1[N+](=O)[O-]	2.6	?	-6.7%	15.3	-0.5%	3.6%
COc1ccc(NC(C)C(=O)N/N=C/c2ccccc2OCc2ccc(Br)cc2)cc1 (configuration not stated)	34.7*	3.5%	0.7%	144.5*	13.2%	3.4%
COc1ccc(NC(=O)c2ccc3c(c2)C(=O)N(CC2CCCO2)C3=O)cc1O (configuration not stated)	11.1	-20.9%	-5.6%	2.7	-8.6%	0.8%
COc1ccc(-n2nc(C(=O)NCC(=O)N3CCN(c4ccccc4)CC3)c3ccccc3c2=O)cc1OC	22.4*	7.8%	-1.2%	43.3*	-1.0%	4.7%
CN(CC(=O)Nc1ccccc1C(F)(F)F)C(=O)c1cc([N+](=O)[O-])ccc1N1CCOCC1	-4.1	3.1%	4.5%	-7.1	/	-1.3%
CC(C)(C)OC(=O)NCC1CCN(S(=O)(=O)Cc2ccccc2)CC1	-1.7	13.5%	-5.4%	6.8	5.4%	4.0%
c1ccc(CSc2ncnc3c2oc2ccccc23)cc1	/	11.2%	4.7%	/	/	/
Cc1cc(C)cc(OCCn2nnc3ccccc32)c1	46.6*	-5.6%	3.7%	57.7*	6.9%	0.9%
N#Cc1nc(-c2ccc(OCc3ccccc3Cl)cc2)oc1NCCCn1ccnc1	15.1*	/	/	26.1*	-6.6%	-8.0%
O=C(NCc1ccccc1)c1ccc(-c2ccc(F)cc2)o1	25.2*	-19.5%	-11.6%	58.9*	0.2%	5.9%
Nc1ccc(Oc2ccc3c(c2)C(=O)N(CC2CCCO2)C3=O)cc1 (configuration not stated)	42.0*	14.9%	-1.5%	50.1*	5.5%	10.3%
COc1ccccc1C1=NN(C(=O)c2ccccc2)C(c2ccc(Br)cc2)C1 (configuration not stated)	16.6*	2.6%	-2.1%	9.5	14.6%	-1.4%
Cc1ccc(S(=O)(=O)/N=C(/NNC(=O)c2cccc(Cl)c2)c2ccccc2)cc1	33.4*	?	-2.4%	99.2*	-9.9%	7.8%
O=C(N/N=C1\CCCc2ccccc21)c1cccc(Br)c1	38.2*	-15.2%	6.1%	58.6*	-6.4%	-3.7%
N/C(Cc1ccc(Cl)cc1Cl)=N\OC(=O)Cc1ccc(Cl)cc1	-2.0	-26.4%	3.7%	13.7	-0.6%	1.4%
COc1ccc(NC(=O)c2cc(S(=O)(=O)NCCC3=CCCCC3)ccc2F)cc1	/	/	0.2%	/	/	/
CC(C)(C)C(=O)N1CCN(c2ccc(NC(=O)c3ccco3)cc2)CC1	-2.3	-10.2%	-4.9%	9.5	/	-0.6%
CN(C)c1ccc(N2C(=NC(=O)COc3ccccc3)SC3CS(=O)(=O)CC32)cc1 (configuration not stated)	24.8*	-6.5%	-7.5%	45.7*	/	-11.2%
SMILES	Cycloheximide cs	RE007 growth inh	Tb PYK inh	Shiga toxin inh	FBPA Giardia inh	LmPK inh
COCCNCC(=O)Nc1ccc(OC(F)(F)F)cc1	1.3	4.4%	12.5%	16.4	?	-7.0%
OC(c1cccnc1)c1nc(-c2cccc(F)c2)cs1 (configuration not stated)	/	-7.4%	4.9%	/	/	/
Cc1nc2cc(NCc3ccccc3O)ccc2n1Cc1ccccc1	69.1*	-13.4%	-12.6%	91.9*	-9.8%	-1.1%
C/C(Cn1nnc2ccccc21)=N\NC(=O)c1cccc(Br)c1	24.2*	-7.9%	-7.2%	+	-9.4%	-3.9%
Cc1ccc(CSc2nc3cccnc3n2Cc2ccc(C(=O)NC3CCCCC3)cc2)cc1	/	/	4.9%	/	/	/
CCc1nc(CN(C)C(=O)C2CCC(=O)N(CCc3cccc(F)c3)C2)no1 (configuration not stated)	21.9*	2.5%	-10.4%	32.5	/	0.5%
CCn1c(O)c(C=Nc2ccccc2)sc1=S	38.3*	7.9%	-7.2%	85.1*	?	4.7%
O=C(/C=C/c1ccc2c(c1)OCCCO2)c1ccccc1O	77.9*	-5.8%	-9.7%	170.6*	2.2%	?
COc1ccc(NC(=S)Nc2ccccc2)cc1	6.5	8.4%	-1.9%	2.3	-27.1%	-9.1%
Cc1cccc(NC(=O)c2ccc(-c3nc(CSc4ccccc4)c(C)o3)cc2)c1C	/	/	-9.4%	/	/	/
CC(=O)NC1=NN(C(C)=O)C(C)(c2cccs2)S1 (configuration not stated)	-0.8	43.7%	-11.4%	-4.9	5.8%	-2.9%
Cc1cc(C(=O)OCC(=O)N2CCC(c3ccccc3)=N2)ccc1[N+](=O)[O-]	/	0.0%	-0.7%	/	/	/
Cc1nc(-c2ccc(C)c(S(=O)(=O)N3CCC(C(=O)NCc4ccc(F)cc4)CC3)c2)no1	/	/	1.8%	/	/	/
Cc1nc(SCc2ccc(C#N)cc2)n[nH]1	17.7*	0.2%	-2.1%	/	-18.8%	-1.7%
CN(C)c1ccc(/C=C(\Cl)c2nc3ccccc3s2)cc1	65.8*	0.0%	-18.9%	79.3*	-6.5%	-8.2%
N#Cc1nc(COc2ccccc2)oc1NCCCn1ccnc1	27.3*	-14.1%	-10.2%	32.6*	0.6%	0.5%
CCC(=O)Nc1ccc(F)c(Cl)c1	3.2	3.1%	-5.7%	23.6	14.4%	-1.0%
CCOC(=O)c1ccccc1NC(=O)CSc1nc2cn(CC)nc2c(=O)n1Cc1ccc(Cl)cc1	/	/	1.1%	/	/	/
O=C(CN1CCN(c2ccccc2O)CC1)Nc1ccc2c(c1)CCC2	-1.5	2.5%	-0.1%	-9.6	-11.1%	-0.6%
COc1ccc(/C(C)=N/NC(=O)c2ccc(N(C)C)cc2)cc1	8.5	-13.5%	1.0%	23.2	-3.1%	-4.3%
O=C(NCc1cccnc1)Nc1ccc(Cl)cc1	17.9*	6.2%	-1.6%	22.1	/	-3.3%
COCCCN(C(=O)c1ccco1)c1nc(-c2ccc(OC)cc2)cs1	13.4*	13.8%	-12.5%	23.0	2.3%	0.6%
CC(=O)N=C1SC2CS(=O)(=O)CC2N1c1ccc(-c2nc3ccc(C)cc3s2)cc1 (configuration not stated)	18.2*	/	/	54.1*	9.1%	-1.3%
Cc1ccc(NC(=O)CNC(=O)c2ccco2)cc1	33.4*	-1.7%	-1.6%	47.9*	-0.7%	-0.7%
CC(C)CN1CCC(=O)N(CCSc2ccc(Br)cc2)CC1	25.0	-5.0%	0.1%	52.9*!	3.1%	4.3%
Brc1ccc(-c2noc(-c3ccccn3)n2)o1	45.3*	?	-15.1%	81.1*	9.2%	?
O=C(CSc1nnc(-c2cccnc2)o1)Nc1ccccc1Br	-5.0	-12.2%	5.0%	-5.1	-5.4%	5.4%
